Experimental findings from ChEMBL document CHEMBL3988442, “University of Dundee, Small-Polar-MMV Screening Library” (2021) are described below.

What all share (set-up): scale not given: direction of the effect not stated beside the values
The target in assay [1] is Protein translocase subunit SecA (Escherichia coli (strain K12)) (UniProt P10408). As to the kind of experiment: Assay to Identify E. coli SecA ATPase Inhibitors. It is filed as functional. The note with it: 30 µM.
Assay [2] addresses T1, Ubiquitin-activating enzyme e1, putative (Leishmania donovani (strain BPK282A1)) (UniProt E9BSI1).
T1 sequence (whole entry): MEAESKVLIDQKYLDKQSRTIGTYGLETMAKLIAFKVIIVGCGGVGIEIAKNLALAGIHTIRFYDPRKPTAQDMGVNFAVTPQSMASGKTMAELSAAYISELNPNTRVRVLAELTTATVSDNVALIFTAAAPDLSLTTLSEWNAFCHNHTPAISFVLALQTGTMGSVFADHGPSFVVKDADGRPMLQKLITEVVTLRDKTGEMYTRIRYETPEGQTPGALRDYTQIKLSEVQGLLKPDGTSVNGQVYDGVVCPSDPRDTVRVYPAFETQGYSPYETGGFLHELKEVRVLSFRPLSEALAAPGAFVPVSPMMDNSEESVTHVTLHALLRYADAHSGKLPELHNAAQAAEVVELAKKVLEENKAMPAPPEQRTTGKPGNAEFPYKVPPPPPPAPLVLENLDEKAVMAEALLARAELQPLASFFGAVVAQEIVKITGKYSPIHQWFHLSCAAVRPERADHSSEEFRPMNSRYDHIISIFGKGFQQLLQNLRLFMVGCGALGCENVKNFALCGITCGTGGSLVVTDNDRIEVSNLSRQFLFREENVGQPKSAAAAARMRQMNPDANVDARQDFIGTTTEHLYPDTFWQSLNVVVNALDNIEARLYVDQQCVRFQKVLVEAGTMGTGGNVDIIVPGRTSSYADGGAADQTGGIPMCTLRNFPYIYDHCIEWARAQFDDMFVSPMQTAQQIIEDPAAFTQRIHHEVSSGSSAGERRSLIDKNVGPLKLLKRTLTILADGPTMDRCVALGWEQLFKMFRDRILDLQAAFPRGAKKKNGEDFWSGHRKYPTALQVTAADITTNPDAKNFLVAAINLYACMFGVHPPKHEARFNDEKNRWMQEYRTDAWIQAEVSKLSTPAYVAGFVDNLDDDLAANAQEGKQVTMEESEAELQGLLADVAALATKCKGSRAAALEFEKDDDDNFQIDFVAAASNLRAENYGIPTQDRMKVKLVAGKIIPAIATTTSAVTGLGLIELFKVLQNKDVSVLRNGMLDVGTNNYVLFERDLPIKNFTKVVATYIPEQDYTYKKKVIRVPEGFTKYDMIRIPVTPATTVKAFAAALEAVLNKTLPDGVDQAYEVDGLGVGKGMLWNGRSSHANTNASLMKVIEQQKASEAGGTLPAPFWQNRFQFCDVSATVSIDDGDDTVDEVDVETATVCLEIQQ
Description: Leishmania donovani Ubiquitin Activating Enzyme (LdE1). It is filed as functional. The note with it: 30 µM.

In assay [3] the target is T2, Aspartate--tRNA(Asp/Asn) ligase (Mycobacterium tuberculosis (strain ATCC 25618 / H37Rv)) (UniProt P9WFW3). Further: in the data most compounds retested in dose-response had high values.
T2 sequence (whole entry): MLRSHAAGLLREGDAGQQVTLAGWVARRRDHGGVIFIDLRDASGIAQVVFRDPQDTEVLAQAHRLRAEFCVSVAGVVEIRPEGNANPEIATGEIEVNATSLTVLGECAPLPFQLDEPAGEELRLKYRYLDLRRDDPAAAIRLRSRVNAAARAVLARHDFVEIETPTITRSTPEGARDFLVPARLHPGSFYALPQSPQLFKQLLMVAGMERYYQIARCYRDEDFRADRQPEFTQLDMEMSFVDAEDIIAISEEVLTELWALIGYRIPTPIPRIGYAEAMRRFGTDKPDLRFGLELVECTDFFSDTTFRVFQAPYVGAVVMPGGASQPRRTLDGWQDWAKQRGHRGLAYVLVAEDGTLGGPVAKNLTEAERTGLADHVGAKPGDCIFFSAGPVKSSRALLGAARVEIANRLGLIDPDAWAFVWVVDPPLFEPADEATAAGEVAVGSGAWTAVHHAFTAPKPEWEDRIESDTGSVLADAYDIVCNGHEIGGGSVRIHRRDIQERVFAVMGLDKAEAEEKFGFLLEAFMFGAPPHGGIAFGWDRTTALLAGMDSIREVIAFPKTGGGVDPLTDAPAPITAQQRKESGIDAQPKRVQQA
As to the kind of experiment: Assay for Asp RNA synthetase-1 from Mycobacterium tuberculosis. It is filed as functional. The note with it: 30 µM.

Assay [4] concerns the target AMP-activated protein kinase, AMPK (Homo sapiens) (UniProt P54646+O43741+P54619+Q9UGJ0+Q9Y478+Q13131+Q9UGI9). As to the kind of experiment: AMP-dependent Kinase enzyme assay. An in vitro enzyme assay that detects ADP turnover that is directly proportional to AMPK activity. This uses naive AMPK that is activated during the assay with MK-8722. In kind it is functional. The note with it: 30 µM.

Assay [5] deals with Sialic acid-binding Ig-like lectin 9 (Homo sapiens) (UniProt Q9Y336). As to the kind of experiment: Hs-Siglec9 ALPHAscreen SOP 20170721. The note with it: 10 µM. (In general: In Alpha technology, singlet oxygen from a donor bead excites a nearby acceptor bead.)
Chain of Sialic acid-binding Ig-like lectin 9 (Homo sapiens) (Q9Y336 whole entry): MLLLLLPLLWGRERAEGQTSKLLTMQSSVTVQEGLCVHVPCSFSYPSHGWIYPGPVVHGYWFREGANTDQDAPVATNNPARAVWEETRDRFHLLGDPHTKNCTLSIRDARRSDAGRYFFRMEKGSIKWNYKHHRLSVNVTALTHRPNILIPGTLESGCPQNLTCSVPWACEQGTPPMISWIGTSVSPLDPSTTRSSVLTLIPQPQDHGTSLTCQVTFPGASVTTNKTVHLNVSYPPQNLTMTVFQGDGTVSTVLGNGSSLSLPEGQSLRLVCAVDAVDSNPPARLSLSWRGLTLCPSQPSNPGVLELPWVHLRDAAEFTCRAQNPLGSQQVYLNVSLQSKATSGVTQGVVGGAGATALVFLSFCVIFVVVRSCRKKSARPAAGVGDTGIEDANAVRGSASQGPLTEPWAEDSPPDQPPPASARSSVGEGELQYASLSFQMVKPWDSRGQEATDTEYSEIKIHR
In assay [6] the test system is Trypanosoma cruzi. Description: Trypanosoma cruzi phosphomannomutase and mannose-1-phosphate guanylyltransferase assay. In kind it is functional. The note with it: 10 µM.
In assay [7] the target is T3, Arginase-2, mitochondrial (Homo sapiens) (UniProt P78540).
T3 sequence (whole entry): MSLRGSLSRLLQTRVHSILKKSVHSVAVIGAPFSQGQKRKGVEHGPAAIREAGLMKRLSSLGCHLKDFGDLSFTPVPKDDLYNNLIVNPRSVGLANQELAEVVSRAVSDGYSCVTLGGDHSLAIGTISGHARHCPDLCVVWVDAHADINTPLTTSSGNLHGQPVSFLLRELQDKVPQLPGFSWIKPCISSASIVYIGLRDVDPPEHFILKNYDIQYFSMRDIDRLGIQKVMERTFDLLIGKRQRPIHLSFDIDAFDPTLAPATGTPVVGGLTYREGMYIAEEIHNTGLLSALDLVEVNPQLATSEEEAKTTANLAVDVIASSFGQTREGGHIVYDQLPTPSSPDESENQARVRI
As to the kind of experiment: in vitro enzyme assay to detect the production of urea directly proportional to the activity of Arginase II. Further: in the data most compounds retested in dose-response had high values. It is filed as functional. The note with it: 33.3 µM.

Assay [8] addresses T4, Proteasome subunit beta (Trypanosoma cruzi) (UniProt O96673).
T4 sequence (whole entry): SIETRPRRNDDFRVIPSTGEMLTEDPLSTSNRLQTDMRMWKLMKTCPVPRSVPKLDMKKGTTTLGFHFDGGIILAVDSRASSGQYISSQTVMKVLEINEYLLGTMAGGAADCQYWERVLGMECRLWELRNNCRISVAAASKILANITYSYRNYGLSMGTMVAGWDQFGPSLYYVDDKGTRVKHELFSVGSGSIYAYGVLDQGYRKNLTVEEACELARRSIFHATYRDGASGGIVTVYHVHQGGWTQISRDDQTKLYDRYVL
Description: Trypanosoma cruzi proteasome chymotrypsin-like activity (TcProtChymo) assay. Further: in the data most compounds retested in dose-response had high values. In kind it is functional. Particulars: 9.37 µM.

Assay [9] is filed under the species Homo sapiens. As to the kind of experiment: To identify inhibition of the IFN signalling (Jak-Stat) pathway via expression of an eGFP reporter gene under the control of an IFN-stimulated response element (ISRE) containing MxA promoter. It is filed as functional. The note with it: 30 µM.
Assay [10] concerns the target Shiga toxin 2 (Escherichia coli O157:H7) (UniProt P09385+P09386). Description: E. coli 0.157:H7 Shiga Toxin SOP - stx2 screening assay. In kind it is functional. Particulars: 30 µM.
For assay [11], the target named is T5, Tyrosyl-tRNA synthetase, putative (Trypanosoma cruzi (strain CL Brener)) (UniProt Q4DSP6).
T5 sequence (whole entry): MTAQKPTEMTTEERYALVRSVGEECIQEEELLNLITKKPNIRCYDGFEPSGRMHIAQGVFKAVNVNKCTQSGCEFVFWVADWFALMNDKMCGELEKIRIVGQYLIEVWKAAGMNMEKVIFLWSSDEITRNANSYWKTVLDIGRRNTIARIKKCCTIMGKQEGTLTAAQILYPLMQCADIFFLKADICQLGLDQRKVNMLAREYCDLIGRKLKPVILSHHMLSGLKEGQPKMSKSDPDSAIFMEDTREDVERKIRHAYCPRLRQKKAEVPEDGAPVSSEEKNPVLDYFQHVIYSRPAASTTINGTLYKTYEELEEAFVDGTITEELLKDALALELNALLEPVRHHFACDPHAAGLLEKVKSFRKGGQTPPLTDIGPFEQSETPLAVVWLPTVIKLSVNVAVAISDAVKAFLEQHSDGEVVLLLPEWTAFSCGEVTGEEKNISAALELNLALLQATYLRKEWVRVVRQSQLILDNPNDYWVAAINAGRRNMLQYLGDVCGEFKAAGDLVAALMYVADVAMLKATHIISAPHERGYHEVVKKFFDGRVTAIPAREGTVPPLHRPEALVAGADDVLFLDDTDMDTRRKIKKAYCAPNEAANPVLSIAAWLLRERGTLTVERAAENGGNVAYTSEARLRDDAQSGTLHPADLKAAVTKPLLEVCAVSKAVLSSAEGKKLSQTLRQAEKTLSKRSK
As to the kind of experiment: Trypanosoma cruzi tyrosyl tRNA synthetase (TcYRS) _High Tyrosine SOP. Further: in the data most compounds retested in dose-response had high values. In kind it is functional. The note with it: 30 µM.

In assay [12] the target is T5, Tyrosyl-tRNA synthetase, putative (Trypanosoma cruzi (strain CL Brener)). As to the kind of experiment: Trypanosoma cruzi tyrosyl tRNA synthetase (TcYRS) SOP. In kind it is functional. Particulars: 30 µM.
The target of assay [13] is Chromo domain-containing protein 1 (Saccharomyces cerevisiae (strain ATCC 204508 / S288c) (Baker's yeast)) (UniProt P32657). As to the kind of experiment: ScCHD-1 Enzyme Inhibition Assay. Further: in the data most compounds retested in dose-response had high values. It is filed as functional. The note with it: 30 µM.
Chain of Chromo domain-containing protein 1 (Saccharomyces cerevisiae (strain ATCC 204508 / S288c) (Baker's yeast)) (P32657 whole entry, the tested form may be a part): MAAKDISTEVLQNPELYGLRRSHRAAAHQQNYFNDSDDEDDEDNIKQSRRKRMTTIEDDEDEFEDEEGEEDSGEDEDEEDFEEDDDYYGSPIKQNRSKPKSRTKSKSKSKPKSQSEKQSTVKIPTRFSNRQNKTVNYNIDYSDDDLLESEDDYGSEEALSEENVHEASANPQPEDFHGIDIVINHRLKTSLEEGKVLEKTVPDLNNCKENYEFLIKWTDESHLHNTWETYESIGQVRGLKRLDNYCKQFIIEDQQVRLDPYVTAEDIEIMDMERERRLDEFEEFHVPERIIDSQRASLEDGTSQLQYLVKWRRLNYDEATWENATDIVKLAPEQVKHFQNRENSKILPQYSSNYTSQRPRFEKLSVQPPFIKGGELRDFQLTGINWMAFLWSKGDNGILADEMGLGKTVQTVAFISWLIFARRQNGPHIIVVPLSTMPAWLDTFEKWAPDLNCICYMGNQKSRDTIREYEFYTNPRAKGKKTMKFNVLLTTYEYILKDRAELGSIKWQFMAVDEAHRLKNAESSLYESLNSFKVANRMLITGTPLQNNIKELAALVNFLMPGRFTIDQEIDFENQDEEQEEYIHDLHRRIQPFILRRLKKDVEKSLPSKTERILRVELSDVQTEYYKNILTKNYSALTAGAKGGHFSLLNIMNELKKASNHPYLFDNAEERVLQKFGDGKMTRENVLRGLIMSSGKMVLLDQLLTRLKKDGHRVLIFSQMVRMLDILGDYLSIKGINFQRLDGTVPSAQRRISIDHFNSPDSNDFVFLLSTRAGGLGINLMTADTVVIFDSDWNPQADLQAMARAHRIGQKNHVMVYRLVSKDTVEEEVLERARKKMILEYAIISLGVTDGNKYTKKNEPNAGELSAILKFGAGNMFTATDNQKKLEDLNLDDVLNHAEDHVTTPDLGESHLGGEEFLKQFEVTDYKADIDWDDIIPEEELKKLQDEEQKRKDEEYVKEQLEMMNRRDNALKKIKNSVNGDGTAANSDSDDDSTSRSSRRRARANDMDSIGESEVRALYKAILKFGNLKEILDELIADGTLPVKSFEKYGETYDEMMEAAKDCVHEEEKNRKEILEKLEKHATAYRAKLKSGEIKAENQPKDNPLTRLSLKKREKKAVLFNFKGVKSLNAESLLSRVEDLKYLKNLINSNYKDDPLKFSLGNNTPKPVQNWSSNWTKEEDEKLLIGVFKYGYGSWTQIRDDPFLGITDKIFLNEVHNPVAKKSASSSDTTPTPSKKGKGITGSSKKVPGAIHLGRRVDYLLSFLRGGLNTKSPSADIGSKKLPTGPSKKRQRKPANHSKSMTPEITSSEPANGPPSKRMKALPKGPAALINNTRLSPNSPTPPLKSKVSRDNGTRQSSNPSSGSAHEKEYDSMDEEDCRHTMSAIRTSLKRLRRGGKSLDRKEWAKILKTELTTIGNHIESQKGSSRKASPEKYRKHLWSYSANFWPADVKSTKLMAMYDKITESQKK

For part of these data: Results with a measured potency or affinity are listed apart.

Chain of Protein translocase subunit SecA (Escherichia coli (strain K12)) (P10408 whole entry): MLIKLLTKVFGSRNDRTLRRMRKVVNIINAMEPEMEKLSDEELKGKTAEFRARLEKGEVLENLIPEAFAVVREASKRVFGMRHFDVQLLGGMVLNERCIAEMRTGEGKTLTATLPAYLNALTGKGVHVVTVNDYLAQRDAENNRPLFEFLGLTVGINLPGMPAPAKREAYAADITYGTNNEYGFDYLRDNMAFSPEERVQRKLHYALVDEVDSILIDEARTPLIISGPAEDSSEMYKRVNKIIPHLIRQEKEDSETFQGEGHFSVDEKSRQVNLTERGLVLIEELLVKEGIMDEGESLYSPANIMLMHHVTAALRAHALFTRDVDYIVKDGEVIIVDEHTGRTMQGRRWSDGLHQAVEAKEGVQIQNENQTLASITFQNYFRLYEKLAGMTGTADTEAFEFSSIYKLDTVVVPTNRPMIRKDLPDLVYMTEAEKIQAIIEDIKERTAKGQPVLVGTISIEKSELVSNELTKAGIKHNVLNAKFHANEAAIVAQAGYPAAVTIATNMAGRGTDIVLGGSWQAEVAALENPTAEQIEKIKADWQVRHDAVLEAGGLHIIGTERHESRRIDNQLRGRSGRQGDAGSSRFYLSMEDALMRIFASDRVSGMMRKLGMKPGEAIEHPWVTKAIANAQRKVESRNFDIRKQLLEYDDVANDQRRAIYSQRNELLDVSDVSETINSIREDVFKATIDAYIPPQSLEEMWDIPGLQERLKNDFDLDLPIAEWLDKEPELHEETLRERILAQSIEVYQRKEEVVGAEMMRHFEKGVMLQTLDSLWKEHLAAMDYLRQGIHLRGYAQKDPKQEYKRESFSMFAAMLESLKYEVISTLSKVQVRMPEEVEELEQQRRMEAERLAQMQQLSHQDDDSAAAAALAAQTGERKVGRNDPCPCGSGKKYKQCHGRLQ

As for `O=C(NC[C@]12COC[C@H]1CN(Cc1cccnc1)C2)c1ccno1`, the Percent Effect was 0.292% in [1]; 13.3% in assay [2]; 0.956% in assay [3]; 8.36% in [4]; -8.01% in [5]; -4.13% in assay [6]. In addition, the Percent Effect was -0.233% in [7]; 2.73% in assay [8]; -4.47% in [9]; -10.4% in assay [10]; 9.57% in assay [11]; 19.2% in assay [12]. The Percent Effect in [13] was -7.79%.
`O=C(COc1cccc(F)c1)N1C[C@@H](O)[C@H](N2CCCC2)C1`: the Percent Effect in [1] is 0.584%; in assay [2], 4.05%; in assay [3], -0.878%; in assay [4], 10.1%; in assay [5], 2.64%; in [6] it was 4.94%. The Percent Effect in [7] is 0.696%; in assay [8] it was 7.33%; in assay [9], -0.848%; in assay [10], -11.4%; in [11], 0%; in [12] it was -3.9%. For the same molecule, the Percent Effect in assay [13] was -18.1%.
On to `CCc1nc(CNC(C)Cn2cccn2)cs1` (stereo not given), for which the Percent Effect in [1] is -1.58%; in [2], 13.5%; in assay [3], 5.32%; in assay [4], -19.1%; in assay [5], 12.1%; in assay [6], 2.36%. For the same molecule, the Percent Effect in assay [7] was -12%; in assay [8], 9.73%; in [9] it was 14.4%; in assay [10], 9.22%; in assay [11] it was 12.3%; in assay [12], 30.9%. Also, the Percent Effect in assay [13] is -13.1%.
For `c1ccc(OC[C@]23COC[C@H]2CN(Cc2ccoc2)C3)nc1`, the Percent Effect is -3.19% in [1]; 10.7% in assay [2]; -2.04% in assay [3]; -1.7% in assay [4]; 1.05% in [5]; 4.05% in [6]. In addition, the Percent Effect in assay [7] is -57.9%; in [8] it was 12.1%; in assay [9], -8.07%; in [10], -23.7%; in assay [11], 3.12%; in [12], 17.5%. In addition, the Percent Effect in [13] is -6.62%.
As for `Cn1cc(C(=O)N2CC[C@@H]3[C@@H]2CCN3Cc2cccnc2)cn1`, the Percent Effect was -4.7% in assay [1]; 8.11% in assay [2]; 1.51% in assay [3]; 4.43% in assay [4]; 1.46% in assay [5]; -2.83% in assay [6]. Also, the Percent Effect in assay [7] is 0.955%; in assay [8], 17.7%; in [9] it was -13.9%; in assay [10], -2.5%; in assay [11] it was 3.24%; in assay [12] it was 12.8%. Moreover, the Percent Effect in assay [13] was determined as 0.704%.
Regarding `COc1cc(CNCC(O)c2ccc(C)cc2)cc2c1OCCO2` (stereo not given), the Percent Effect is -5.58% in assay [1]; 24.3% in assay [2]; -2.36% in assay [3]; 11% in [4]; 14.6% in assay [5]; 2.32% in assay [6]. The Percent Effect in [7] is -3.88%; in [8], 16.3%; in assay [9], 8.18%; in assay [10] it was -34.2%; in assay [11] it was 6.93%; in assay [12], 18.3%. The Percent Effect in assay [13] was -6.66%.
On to `COCCN1C[C@H]2[C@@H](C1)N(C(=O)COc1ccccc1)CC[C@H]2OC`, for which the Percent Effect in assay [1] is -3.67%; in [2], 3.9%; in assay [3] it was -1.3%; in assay [5], 0.149%; in assay [6] it was 5.36%; in assay [7] it was -4.45%. Moreover, the Percent Effect in assay [8] was 19.7%; in assay [9] it was -1.44%; in assay [10] it was -14.5%; in [11] it was 5.79%; in assay [12], 15.4%; in assay [13], 36.6%.
